Laboratory results: PubChem BioAssay (Tox21)
“And” between values parts separate entries of the source, which are not always exact repeats. Equal entries are not always repeated. Results filed as inconclusive are left out. A call without a number means that no potency is given here. The source holds several records for some structures; these can differ, active in one and inactive in another. The source made the active and inactive calls. Unless noted, calls follow the shape of the dose curve; as a rule, active = well fitted curve in the direction sought with a large enough effect in the repeat runs; inconclusive = weak or mixed curves; inactive = no such curve, though single readings can be large; an effect the other way counts as inactive or inconclusive.

Legend:
[1] = qHTS assay to identify small molecule that activate the aryl hydrocarbon receptor (AhR) signaling pathway - cell viability counter screen (AID 743086); also: nearly all actives have a fitted effect of over 45% in size; also: potency is read from the fitted curve at half-maximal effect
How it was run: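 HepG2-AhR-luc (HG2L7.5c1) cells, 4000/well, were preincubated 5 h at 37C, exposed to compound in qHTS format for 24 hr at 37C, then given CellTiter-Fluor for 30 min; viability was read as fluorescence in the reporter wells.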

[2] = qHTS assay to identify small molecule antagonists of the peroxisome proliferator-activated receptor gamma (PPARg) signaling pathway - cell viability counter screen (AID 743194); also: nearly all actives have a fitted effect of over 55% in size; also: potency is read from the fitted curve at half-maximal effect
How it was run: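 PPARg-UAS-bla HEK293H cells were plated, rested 5 h at 37 C, then treated with compounds plus rosiglitazone (50 nM final) for 17 h at 37 C; viability was then read by CellTiter-Glo luminescence after 30 min at room temperature.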

[3] = qHTS assay for small molecule agonists of the antioxidant response element (ARE) signaling pathway (AID 743202; active = well fitted activation curve with a large enough effect in the signal ratio in the repeat runs, not every such curve was filed as active; the % refers to the signal ratio; also: potency is read from the fitted curve at half-maximal effect)
How it was run: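 Read-out: LiveBLAzer B/G FRET substrate fluorescence after 2 h at room temperature, following 16 h compound treatment at 37 C of HepG2 cells carrying an ARE-driven beta-lactamase reporter.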

[4] = qHTS assay for small molecule agonists of the antioxidant response element (ARE) signaling pathway - cell viability counter screen (AID 743203; calls by dose curve; also: nearly all actives have a fitted effect of over 55% in size; also: potency is read from the fitted curve at half-maximal effect)
How it was run: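 Following 16 hrs of compound treatment at 37C, HepG2 cells with an ARE-controlled beta-lactamase gene were lysed with CellTiter-Glo. Luminescence was read after 30 min at room temperature.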

[5] = qHTS assay for small molecule activators of the heat shock response signaling pathway - cell viability counter screen (AID 743209); also: nearly all actives have a fitted effect of over 50% in size; also: potency is read from the fitted curve at half-maximal effect
How it was run: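 Readout: CellTiter-Glo luminescence, 30 min at room temperature. System: HSE-bla HeLa cells, 1500/well, plated overnight. Treatment: compounds in DMSO, 5 h at 37 C.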

[6] = qHTS assay for small molecule activators of the heat shock response signaling pathway (AID 743210; active = well fitted activation curve with a large enough effect in the signal ratio in the repeat runs, with a control signal flat, not every such curve was filed as active; the % refers to the signal ratio; also: series mostly up to about 63 µM)
How it was run: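 HSE-bla HeLa cells (beta-lactamase reporter under heat shock response elements) were exposed to compounds for 5 h at 37 C, then loaded with LiveBLAzer B/G FRET substrate for 2.5 h at room temperature before fluorescence reading.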

[7] = qHTS assay to identify aromatase inhibitors - cell viability counter screen (AID 743084);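 also: cells stimulated with testosterone during compound exposure; nearly all actives have a fitted effect of over 55% in size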; also: potency is read from the fitted curve at half-maximal effect
[8] = molecular target: Peroxisome proliferator-activated receptor gamma (Homo sapiens) (UniProt P37231); assay: qHTS assay to identify small molecule agonists of the peroxisome proliferator-activated receptor gamma (PPARg) signaling pathway (AID 743094; active = well fitted activation curve with a large enough effect in the signal ratio in the repeat runs, not every such curve was filed as active; the % refers to the signal ratio; also: potency is read from the fitted curve at half-maximal effect)
Peroxisome proliferator-activated receptor gamma (Homo sapiens), sequence (P37231 whole entry, looked up): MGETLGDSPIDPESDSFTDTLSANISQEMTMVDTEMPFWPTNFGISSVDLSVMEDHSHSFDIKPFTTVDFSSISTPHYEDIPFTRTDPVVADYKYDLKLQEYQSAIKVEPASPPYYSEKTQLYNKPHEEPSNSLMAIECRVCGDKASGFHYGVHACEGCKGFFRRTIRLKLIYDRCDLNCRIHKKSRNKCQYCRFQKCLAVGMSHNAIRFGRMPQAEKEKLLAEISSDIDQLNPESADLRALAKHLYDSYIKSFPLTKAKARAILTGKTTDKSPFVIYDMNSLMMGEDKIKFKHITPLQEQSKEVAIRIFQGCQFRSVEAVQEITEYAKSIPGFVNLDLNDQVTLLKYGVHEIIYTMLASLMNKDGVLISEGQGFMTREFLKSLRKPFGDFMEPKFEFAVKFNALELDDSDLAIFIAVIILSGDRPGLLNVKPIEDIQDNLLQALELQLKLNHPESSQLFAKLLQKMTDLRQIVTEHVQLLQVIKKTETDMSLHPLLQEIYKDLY
How it was run: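 Compounds dissolved in DMSO were added to PPARg UAS-bla HEK293H cells for 17 h at 37C, and reporter expression was quantified by fluorescence intensity after 1 h with LiveBLAzer B/G FRET substrate.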

[9] = molecular target: Aryl hydrocarbon receptor (Homo sapiens) (UniProt P35869); assay: qHTS assay to identify small molecule that activate the aryl hydrocarbon receptor (AhR) signaling pathway (AID 743085); also: nearly all actives have a fitted effect of over 15% in size; also: potency is read from the fitted curve at half-maximal effect;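 as to activation: HG2L7.5c1 human HepG2 liver cells with stably integrated DRE-driven firefly reporter; series mostly up to about 70 µM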
Aryl hydrocarbon receptor (Homo sapiens), sequence (P35869 whole entry, looked up): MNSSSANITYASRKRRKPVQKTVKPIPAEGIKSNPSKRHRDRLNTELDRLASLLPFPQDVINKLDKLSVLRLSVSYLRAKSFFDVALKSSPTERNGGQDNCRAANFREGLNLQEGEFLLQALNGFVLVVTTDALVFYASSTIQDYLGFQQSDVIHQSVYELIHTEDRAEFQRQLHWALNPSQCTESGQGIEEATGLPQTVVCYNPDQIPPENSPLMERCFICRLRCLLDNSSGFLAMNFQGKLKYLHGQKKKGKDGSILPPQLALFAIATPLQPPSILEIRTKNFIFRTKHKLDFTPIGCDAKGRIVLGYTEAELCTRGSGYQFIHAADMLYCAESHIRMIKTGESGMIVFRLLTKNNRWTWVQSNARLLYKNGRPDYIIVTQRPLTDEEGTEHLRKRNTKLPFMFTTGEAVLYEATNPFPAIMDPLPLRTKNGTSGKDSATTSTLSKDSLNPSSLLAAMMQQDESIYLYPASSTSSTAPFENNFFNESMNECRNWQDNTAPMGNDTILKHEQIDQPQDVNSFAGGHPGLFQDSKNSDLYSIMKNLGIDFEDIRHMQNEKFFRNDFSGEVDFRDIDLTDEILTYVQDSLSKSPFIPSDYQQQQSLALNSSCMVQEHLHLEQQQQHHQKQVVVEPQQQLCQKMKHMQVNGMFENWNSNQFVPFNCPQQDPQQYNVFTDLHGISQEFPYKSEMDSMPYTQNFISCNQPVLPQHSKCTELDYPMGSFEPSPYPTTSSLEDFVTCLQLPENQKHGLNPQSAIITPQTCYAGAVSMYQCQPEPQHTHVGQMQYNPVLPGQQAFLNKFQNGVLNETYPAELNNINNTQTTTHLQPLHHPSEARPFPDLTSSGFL
How it was run: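 Measured in HG2L7.5c1 cells: CellTiter-Fluor signal (30 min incubation, 37C) for viability, then luciferase luminescence (30 min, room temperature). Compound contact time was 24 h at 37C, following a 5 h pre-incubation.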

[10] = molecular target: Peroxisome proliferator-activated receptor gamma (Homo sapiens) (UniProt P37231); assay: qHTS assay to identify small molecule antagonists of the peroxisome proliferator-activated receptor gamma (PPARg) signaling pathway (AID 743191; calls by dose curve; also: nearly all actives have a fitted effect of over 30% in size; also: potency is read from the fitted curve at half-maximal effect)
How it was run: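 GeneBLAzer PPARg UAS-bla HEK293H cells carrying a UAS-driven beta-lactamase reporter were plated at 3000 cells/well, preincubated 5 h at 37C, then given compound for 17 h at 37C; LiveBLAzer B/G FRET substrate was read after 1 h at room temperature.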

| SMILES | Potency [1] | Potency [2] | Potency [3] | Potency [4] | Potency [5] | Potency [6] | Potency [7] | Potency [8] | Potency [9] | Potency [10] |
| --- | --- | --- | --- | --- | --- | --- | --- | --- | --- | --- |
| C/C=C/C(=O)O | inactive | inactive | inactive | inactive | inactive | inactive |  |  |  |  |
| Cc1cccc(N(C)C(=S)Oc2ccc3ccccc3c2)c1 | inactive | inactive |  | inactive | inactive | inactive | inactive | inactive |  |  |
| c1ccc2c(c1)c1cccc3ccc4cccc2c4c31 | inactive | inactive | 60.7 µM (active) | inactive | inactive | inactive | inactive |  | inactive |  |
| O=C(c1ccccc1)c1ccccc1O | inactive |  | inactive | inactive | inactive | inactive | inactive | inactive |  | inactive |
| OC[C@H]1O[C@@H]2O[C@H]3[C@H](O)[C@@H](O)[C@@H](O[C@H]4[C@H](O)[C@@H](O)[C@@H](O[C@H]5[C@H](O)[C@@H](O)[C@@H](O[C@H]6[C@H](O)[C@@H](O)[C@@H](O[C@H]7[C@H](O)[C@@H](O)[C@@H](O[C@H]8[C@H](O)[C@@H](O)[C@@H](O[C@H]1[C@H](O)[C@H]2O)O[C@@H]8CO)O[C@@H]7CO)O[C@@H]6CO)O[C@@H]5CO)O[C@@H]4CO)O[C@@H]3CO | inactive | inactive | inactive | inactive | inactive | inactive |  |  |  |  |
| O=C(/C=C/C=C/c1ccc2c(c1)OCO2)N1CCCCC1 | inactive | inactive |  | inactive | inactive | inactive | inactive |  | 612 nM (active) and 2.17 µM (active) | 43.7 µM (active) |
| COc1ccccc1/C=C/C=O | inactive | inactive | inactive | inactive | inactive |  | inactive | inactive |  | inactive |
| O=C=Nc1ccc(Cc2ccc(N=C=O)cc2)cc1 | inactive | inactive |  | inactive | inactive | inactive |  |  |  |  |
| O=C(Nc1ccc([N+](=O)[O-])cc1Cl)c1cc(Cl)ccc1O | inactive | 123 nM (active) and 461 nM (active) | inactive |  | 309 nM (active) |  | inactive |  | 211 nM (active) |  |
| Cc1c(C(N)=O)cc([N+](=O)[O-])cc1[N+](=O)[O-] | inactive | inactive | inactive | inactive | inactive |  | inactive |  | inactive |  |
| O=C(OCc1ccccc1)c1ccccc1O | inactive | inactive | inactive | inactive | inactive | inactive | inactive |  | inactive |  |
| O=C(c1ccc(OCCN2CCCCC2)cc1)c1c(-c2ccc(O)cc2)sc2cc(O)ccc12 | 21.1 µM (active) and 21.7 µM (active) and 19.3 µM (active) | 55 µM (active) and 15.5 µM (active) and 26.6 µM (active) |  | 61.2 µM (active) and 17.2 µM (active) and 29.8 µM (active) | inactive | inactive | 29.8 µM (active) and 34.4 µM (active) |  | inactive |  |
| Cn1cnc([N+](=O)[O-])c1Sc1ncnc2nc[nH]c12 |  | inactive | 8.41 µM (active) | 382 nM (active) | inactive |  | inactive | inactive | inactive and 19.2 µM (active) |  |
| Nc1ccc(Nc2ccccc2)cc1 |  |  |  | inactive | inactive | inactive | 61.1 µM (active) and inactive | inactive | inactive | inactive |
| Cc1ccc(C(=O)c2cc(O)c(O)c([N+](=O)[O-])c2)cc1 | inactive |  |  | 9690 nM (active) | inactive | inactive | inactive |  | inactive |  |
| O=P(O)(O)O | inactive | inactive |  | inactive | inactive | inactive | inactive |  | inactive |  |
| O=CCCCC=O | inactive | inactive | 52.5 µM (active) and inactive | inactive | 47.2 µM (active) and inactive | inactive | inactive | inactive and 53 µM (active) |  |  |
| CN(C)c1nc(N(C)C)nc(N(C)C)n1 | inactive |  | inactive | inactive | inactive | inactive |  |  |  |  |
